Anthrax LF inh2 = Bacillus anthracis LF protease inhibitors, primary screen, biochemical, multiplex microsphere, MLPCN library; multiplex microsphere protease cleavage assay; inhibition, % at 10 µM; 0.12% of 360,000 active; AID 588501, 2011
BoNT-A LC inh2 = BoNT/A light chain protease inhibitors, primary screen, biochemical, flow cytometry, MLPCN library; Botulinum neurotoxin type A light chain protease (Clostridium botulinum A str. ATCC 3502); multiplex microsphere protease substrate cleavage; inhibition, % at 10 µM; 0.17% of 360,000 active
BoNT F protease = BoNT/F light chain protease inhibitors, primary screen, biochemical, flow cytometry, MLPCN library. Multiplex microsphere protease cleavage assay. Botulinum neurotoxin type F light chain protease (Clostridium botulinum). inhibition, % at 10 µM. 0.22% of 360,000 active; in the data active = inhibition above about 35%, passing the limit was not always enough; inconclusive = no clear call, values can overlap the other calls
GDH-TPI inh = GDH-TPI coupling enzyme inhibitors, primary screen, artefact control for M. tuberculosis FBA inhibitor project, biochemical, absorbance, full deck. 1.2% of 360,000 active. GDH-TPI coupled enzyme counterscreen, NADH absorbance. inhibition, % at 4.8 µM. AID 588335, 2011; in the data active = inhibition above about 30%
Bead autofluor = counter-screen for toxin protease inhibitors: compound fluorescence | fluorescence intensity (no concentration beside the values) | 3.1% of 360,000 active | compound autofluorescence counterscreen, microsphere flow cytometry; hits give high values | AID 624483; in the data active = fluorescence intensity above about 16000; inconclusive = no clear call, values can overlap the other calls
FBA Mtb inh = Mtb FBA enzyme inhibitors, primary screen, biochemical, fluorescence, strain H37Rv | purified M. tuberculosis FBA, fluorescence read-out | inhibition, % at 1 µM | 2.3% of 360,000 active | AID 588726, 2011; in the data active = inhibition above about 27%
Large screens that a line does not name were inactive. Rows were chosen to be rich in hits. Some 6.6% of all compounds tested hit in one or more screens of this group. Rule as the data show it, unless noted: active = inhibition above about 30%; inconclusive = no clear call, values can overlap the other calls; inactive = below that.

COc1ccc(CNCc2ccncc2)c(OC)c1	none
CC1(C)CC2CC(C)(CN2C(=O)COC(=O)c2cncc(Br)c2)C1 (stereo unspecified)	none
COC(=O)C1CCN(C2CN(Cc3ccc(C)cc3)S(=O)(=O)C2)CC1 (stereo unspecified)	none (no result: GDH-TPI inh)
CCOC(=O)c1cc2c(=O)n3ccccc3nc2n(Cc2ccco2)c1=NC(=O)c1cccnc1	FBA Mtb inh 131
Cc1nc2c(-c3ccccc3)c(C)[nH]n2c(=O)c1Cc1ccccc1	none
Cc1cc(NC(=O)COC(=O)c2cccc(OCc3ccccc3)c2)no1	Bead autofluor 20597
Cc1ccc(OC(=O)CCN2C(=O)c3ccccc3C2=O)cc1C	none
Nc1nc(Cl)cc(N2CCC(c3cc(-c4ccc(Cl)cc4Cl)n[nH]3)CC2)n1	Bead autofluor 21717
c1ccc2c(CSc3nnc(-c4ccncc4)o3)cccc2c1	Bead autofluor 23894
COc1ccc(C(=O)CCS(=O)(=O)c2ccc(C)cc2)cc1	none
CC(=O)NCCNc1nc2cc(-c3cscc3C)sc2c(=O)n1C	none
O=C(NCCO)c1cccc(-c2ccc3nncn3c2)c1	none
Cc1nn(Cc2c(F)c(F)c(F)c(F)c2F)c(C)c1NC(=O)c1c([N+](=O)[O-])c(C)nn1C	none
COc1cc2ccccc2cc1C(=O)N/N=C/c1cccs1	GDH-TPI inh 35
CC(C)(C)c1ccc(NC(=O)COC(=O)c2ccc(NS(=O)(=O)c3ccc(F)c(F)c3)cc2)cc1	none
CCN(CC1CCCO1)C(=O)CCc1nnc(CCc2ccc(OC)cc2)o1 (stereo unspecified)	none
CC(NC(=O)c1ccco1)C(=O)N1CCN(c2cccc(C(F)(F)F)c2)CC1 (stereo unspecified)	none
Oc1ccc(C2N=C(c3ccccc3)NC(c3ccccc3)=N2)cc1	none
O=C(NNC(=O)C1CCC1)c1ccc(Br)cc1	none
COc1ccc(CN2CCN(c3ncccn3)CC2)c(OC)c1	Bead autofluor 22491
O=C1NC[C@H](CCCCN2C[C@H](Cc3ccccc3)N(CCc3ccc(O)cc3)C(=O)C2=O)N(CC2CCCCC2)C1=O	none (no result: GDH-TPI inh, FBA Mtb inh)
CC(=O)Nc1cccc2c1Cc1cc([N+](=O)[O-])ccc1-2	GDH-TPI inh 40
COC(=O)c1cnc(SCc2ccc(Cl)cc2)n1C	none
CCc1cccc(NS(=O)(=O)c2csc(C(N)=O)c2)c1	none
N#C/C(=C\c1cccnc1)C(=O)Nc1ccc(O)cc1F	none
CCOC(=O)c1sc(NC(=O)CN(CC(C)C)CC(C)C)c(C(=O)OCC)c1C	Bead autofluor 22136
CN1c2ccccc2C(O)=C(C(=O)Nc2ccccc2)S1(=O)=O	none
NS(=O)(=O)c1ccc(CCNC(=O)Nc2ccc(Cl)c(Cl)c2)cc1	Bead autofluor 16607
COc1ccc(-c2nsc(SCC(=O)NCC3CCCO3)n2)cc1 (stereo unspecified)	none
COC(=O)/C=C/C1=CN(Cc2ccccc2)CCC1=O	GDH-TPI inh 61
CC1CCCCN1C(=O)c1cc2c(=O)n3ccccc3nc2s1 (stereo unspecified)	FBA Mtb inh 101
CCOC(=O)[C@@H](C)N(Cc1ccc(OC)cc1)S(=O)(=O)N(Cc1ccccc1)[C@H](C(=O)OC)C(C)C	none
CC(C)OC(=O)c1ccc(Cn2nnc3ccccc3c2=O)cc1	Bead autofluor 20849
COc1nc(N/N=C/c2ccccc2F)nc(N2CCCCC2)n1	Bead autofluor 22376
CCC(C)[C@H](NC(=O)NC1CCN(Cc2ccccc2)CC1)C(=O)OC (stereo partly specified)	Bead autofluor 22325
CCOC(=O)C1=NN(c2ccccc2)C2C(=O)N(c3ccccc3OC)C(=O)C12 (stereo unspecified)	GDH-TPI inh 38 (no result: Anthrax LF inh2, BoNT-A LC inh2, BoNT F protease, Bead autofluor)
CCc1nn(C(C)C(=O)NCc2cccc(Cl)c2)c(=O)c2cc3occc3n12 (stereo unspecified)	none
O=C(CSc1nccc(=O)[nH]1)NC1CCCCCCC1	none
O=C(/C=C/c1c(Cl)cccc1Cl)Nc1ccncc1	Bead autofluor 20186
CC12CN(C(=O)c3ccc(Cl)cc3)C3(C#N)CC1CCC23C (stereo unspecified)	BoNT-A LC inh2 inconclusive, Bead autofluor 22214
COc1cc(/C=N/Nc2nc(C)cc(C)n2)ccc1O	GDH-TPI inh 36
O=C(NCC(=O)N(Cc1cccs1)C(C(=O)NC1CCCC1)c1cccnc1)c1ccco1 (stereo unspecified)	BoNT F protease inconclusive, FBA Mtb inh 117
CCOC(=O)N1CC=C2C(C#N)=C(N)C(C#N)(C#N)[C@H](c3ccsc3)[C@H]2C1	none
Cc1cccc(C)c1NC(=O)Cn1nnc(-c2ccc(N3CCOCC3)cc2)n1	Bead autofluor 20925
CN1CCSc2ccc(C(=O)NCc3cccc(F)c3)cc21	FBA Mtb inh 113.0
Cc1cc(C)nc(N2CCCC(C(=O)NCc3cccc(C(F)(F)F)c3)C2)n1 (stereo unspecified)	none
Cc1ccc(/C=N/N=C2/NC(=O)C(CC(=O)Nc3ccc(Cl)cc3)S2)o1 (stereo unspecified)	GDH-TPI inh 41.2
COc1ccccc1NC(=O)CSc1nccc(=O)[nH]1	BoNT-A LC inh2 inconclusive, Bead autofluor 21630
CCCCC(CC)C1OCC(CN2CCCC2)O1 (stereo unspecified)	BoNT-A LC inh2 inconclusive, Bead autofluor 19353
COc1ccc(CN=C2NC(=O)CC(C(=O)Nc3ccccc3C)S2)cc1 (stereo unspecified)	none
COc1ccc(CN2CCC2(C)C(=O)Nc2ccc(OC)c(OC)c2)cc1 (stereo unspecified)	none
Cc1nn(-c2ccc(Cl)cc2)c(Cl)c1/C=N/NC(=O)c1ccc(NS(=O)(=O)c2cccs2)cc1	GDH-TPI inh 32
CC(C)(C)NC(=O)c1ccc2c(c1)C(=O)N(C1CCCCC1)C2=O	Bead autofluor 16466
COc1cccc(CCC(=O)N(C)C2CCCN(Cc3ccccc3F)C2)c1 (stereo unspecified)	BoNT F protease 36
COc1ccccc1N(CN1CCCC1=O)C(=O)COc1ccccc1	Bead autofluor 16310
CSc1ccc(C2Nc3ccccc3-c3cc(C)nn32)cc1 (stereo unspecified)	Bead autofluor 21584
CCn1cc(Cl)c(C(=O)Nc2c(C)nn(Cc3c(F)c(F)c(F)c(F)c3F)c2C)n1	none
Cc1ccc(S(=O)(=O)Nc2cc(C)c(O)c(Sc3n[nH]c(C)n3)c2)cc1	none
COc1cc(/C=N/NC(=O)c2cccc(NC(=O)c3ccccc3)c2)ccc1O	GDH-TPI inh 37
